# Sampled rows, rich in hits. Any-hit rate of the full collection: about 1.2%.
# Avidin fluor: compound fluoresces at 488/530 nm on avidin beads; compound fluorescence 488/530 nm, flow cytometry; stronger effect = higher value; fluorescence (KMESF) at 10 µM; actives 0.38% (n = 220,000); in the data active means fluorescence above about 47
# RGS7-Gao: modulates binding of RGS7 to human Galphao | P09471 | Multiplexed bead flow cytometry; actives lie on both sides | binding response (% of control), % at 10 µM | actives 0.35% (n = 220,000) | AID 1439; in the data active means binding response below about 49% or above about 150%; inconclusive means no clear call, values can overlap the other calls; inactive means in between;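 further: fluorescent Galphao held in activated GDP-AlF4 state binding bead-coupled RGS7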
# GSH bead fluor: compound fluoresces at 488/530 nm on GSH beads; actives 0.25% (n = 190,000); GSH beads flow cytometry, compound fluorescence 488/530 nm; stronger effect = higher value; fluorescence (KMESF) at 10 µM; in the data active means fluorescence above about 89;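 further: glutathione beads carrying GST-tagged Bcl family fusion proteins plus one bare bead set; values are compound well signal with DMSO vehicle wells as background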
# RGS4-Gao reg: human RGS4-Galphao interaction regulation; P09471; AID 1415; binding response (% of control), % at 10 µM; actives 0.33% (n = 220,000); Multiplexed bead flow cytometry, RGS4-Galphao binding; actives lie on both sides; in the data active means binding response below about 49% or above about 150%; inactive means in between;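 further: fluorescent Galphao activated with aluminum fluoride binding bead-coupled RGS4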
# RGS8-Gao reg: human RGS8-Galphao interaction regulation; P09471; multiplexed bead flow cytometry, RGS8-Galphao binding; actives lie on both sides; response (percent of control binding), % at 10 µM; actives 0.34% (n = 220,000); AID 1423; in the data active means response below about 60% or above about 140%; inactive means in between;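 further: Galphao activated as the GDP aluminium fluoride complex binding bead-coupled RGS8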
# RGS16-Gao HTS: regulators of human RGS16-Galphao interaction; actives 0.38% (n = 220,000); AID 1441; bead-based flow cytometry RGS16-Galphao binding, fluorescence; actives lie on both sides; binding response (% of control), % at 10 µM; call rule not given here;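 further: Galphao activated by GDP with aluminum fluoride before binding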
# * hit, by the source's call; ? = inconclusive; nt = no result given; [ ] = dose if it differs, or a comment.
SMILES,Avidin fluor,RGS7-Gao,GSH bead fluor,RGS4-Gao reg,RGS8-Gao reg,RGS16-Gao HTS
O=C(O[C@@H]1Cc2c(O)cc(O)cc2O[C@@H]1c1cc(O)c(O)c(O)c1)c1cc(O)c(O)c(O)c1,2,32*,67,48*,56*,56
COc1cc(NC(=O)CSc2nnc(C)s2)cc(OC)c1OC,8,102,19,103,101,103
Cc1cc(C)n(-c2nc(NCC(C)O)c3c4c(sc3n2)CCCC4)n1 (configuration not stated),47*,100,24,101,103,100
CC(C)C12CN3CC(C(C)C)(CN(C1)C3c1ccccc1)C2O (configuration not stated),4,111,253*,109,101,110
Cc1ccc(C)c(OCC(=O)N/N=C/c2c(C)nn(-c3ccccc3)c2Cl)c1,56*,109,14,105,100,105
CC(C)CC(NC(=O)C(CC(C)C)NC(=O)C(Cc1ccc(OCc2ccccc2)cc1)NC(=O)OC(C)(C)C)C(N)=O (configuration not stated),8,101,8,96,99,100
CC(=O)N1CCC(N(C(=O)Nc2ccc(C)c(C)c2)C2CCCC2)CC1,47*,105,18,103,101,106
Cc1cc(Oc2ccc([N+](=O)[O-])cc2)nc(N2CCOCC2)n1,6,?,nt,96,99,98
Cc1ccc(S(=O)(=O)N2CCN(c3ccccn3)CC2)cc1,5,?,nt,98,96,97
COC(=O)CNC(=O)COC(=O)c1cc(Cl)cc(Cl)c1N,31,102,22,100,98,100
Cc1ccccc1OCC(=O)N(Cc1cccs1)C1CCS(=O)(=O)C1 (configuration not stated),14,97,10,89,94,99
COc1ccc(N(CC(=O)Nc2cc(C)on2)S(=O)(=O)c2ccc(Cl)cc2)cc1,4,107,250*,113,105,108
CCNC(=S)N(Cc1cccs1)Cc1cc2cc(OCC)ccc2[nH]c1=O,41,131,239*,126,100,143
NC(=O)NC(Cc1ccccc1)C(=O)Nc1ccc(S(N)(=O)=O)cc1 (configuration not stated),7,103,253*,99,101,103
CCC1(c2ccccc2)NC(=S)N(c2cccc(C)c2C)N1 (configuration not stated),6,98,10,96,94,91
O=C(NC(=O)N1CCN(c2ccc([N+](=O)[O-])cn2)CC1)c1ccccc1F,7,?,nt,98,98,95
CCOC(=O)c1ccc(S(=O)(=O)N2CCN(S(=O)(=O)CC)CC2)cc1,6,104,16,106,100,71
OC(CNCc1ccco1)Cn1c2ccccc2c2ccccc21 (configuration not stated),6,102,263*,96,105,100
CCc1ccccc1N1CC23C=CC(O2)C(C(=O)OCC(C)C)C3C1=O (configuration not stated),56*,134,20,94,85,60
Cc1ccc2nc(-c3ccc(SCC(=O)Nc4ccc5c(c4)OCCO5)nc3)[nH]c2c1,5,103,12,102,101,100
CCCCOc1ccc(C(=O)N/C(=C/C=C/c2ccccc2)C(=O)NCCO)cc1,4,99,9,101,101,104
CC(O)C1C(=O)OC2(C)CC(C)(C)NC(=S)N12 (configuration not stated),5,106,119*,112,103,112
Cc1onc(-c2ccccc2Cl)c1C(=O)OCC(=O)N1CCCc2ccccc21,8,106,267*,106,102,105
N#Cc1ccccc1Sc1ccccc1N,-2,14*,25,20*,12*,0.4*
O=C(CCCOc1ccc(Cl)cc1Cl)Nc1ncccn1,4,?,nt,100,100,105
SMILES,Avidin fluor,RGS7-Gao,GSH bead fluor,RGS4-Gao reg,RGS8-Gao reg,RGS16-Gao HTS
CCOC(=O)C1CCCN(C(=O)c2cccc([N+](=O)[O-])c2C)C1 (configuration not stated),9,100,23,98,104,105
O=c1c2ccccc2c2ccccc2c(=O)n1CC1CCCO1 (configuration not stated),4,121,252*,121,127,194
Nc1ccccc1N=Cc1ccc(-c2cccc(Cl)c2)o1,10,103,12,100,100,101
CCOC(=O)NC1(C(F)(F)F)C(=O)NC(C)=C1C(=O)OC (configuration not stated),9,96,8,101,101,107
CCOC(=O)CN(C(=O)CSc1nnc2c(n1)[nH]c1c(C)cc(C)cc12)c1ccccc1,7,105,257*,109,105,111
COc1ccc(CC(=O)N2CCCc3ccccc32)cc1OC,10,101,34,100,96,85
COc1ccccc1NC(=O)CN1CCN(CC(=O)Nc2ccc(Cl)c(C(F)(F)F)c2)CC1,9,103,6,105,106,103
Cc1cc(C(=O)OCC(=O)c2ccc(Br)s2)c(C)o1,7,82,269*,83,91,86
CCOc1ccc(-c2nnc(-c3ccco3)o2)cc1OCC,34,95,46,100,96,97
COc1ccc(C2C(C(=O)c3ccccc3)N3c4ccccc4C=CC3C2[N+](=O)[O-])cc1 (configuration not stated),6,97,13,92,98,94
Cn1c(=O)c2c(ncn2CC(=O)Nc2ccccc2N2CCOCC2)n(C)c1=O,67*,122,26,106,100,103
O=C(Nc1cccnc1)c1c(O)c2cccc3c2n(c1=O)CC3,9,134,231*,171*[activator],120,125
CCOc1ccc2nc(NCCNC(=O)C(C)C)c(C)cc2c1,61*,111,24,103,99,105
Cc1ccc(NC(=S)N2CCSC2c2cccs2)cc1 (configuration not stated),14,93,9,91,76,52
FC(F)(F)c1nnc2ccc(N3CCCC3)nn12,16,104,34,103,102,106
O=C(O)c1ccc(Sc2nnc(-c3cccc(Br)c3)o2)c([N+](=O)[O-])c1,8,101,4,104,103,104
CC1=NN(C(C#N)c2ccc([N+](=O)[O-])cc2)C(C)(C)C1 (configuration not stated),8,?,nt,108,106,122
Cc1cc2cc(C)c3nnc(SCC(=O)N4CCc5ccccc54)n3c2cc1C,-2,14*,23,22*,12*,1.3*
CCOc1ccc(-n2c(-c3ccccc3)c[n+]3c2CCC3)cc1,10,?,20,96,100,100
O=C(NCc1ccc2c(c1)OCO2)c1c[nH]c2ccc(S(=O)(=O)N3CCOCC3)cc2c1=O,9,94,28,96,86,50
CCc1nc2c(sc3nc4c(cc32)COC(C)(C)C4)c(=O)n1Cc1ccco1,65*,114,18,104,93,97

# Source: PubChem BioAssay
